In all, about 290,000 compounds went through this assay and about 11,000 (3.8%) were called active.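 The calls were made as follows: active = mean replicate inhibition above about 79%, with every replicate also reaching it (limit read from the data); inconclusive = only one of the two criteria met; inactive = mean below limit and not every replicate reaching it.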 The full list was thinned out, with actives kept by preference.

FAD-linked sulfhydryl oxidase ALR (Homo sapiens), sequence (P55789 whole entry, looked up): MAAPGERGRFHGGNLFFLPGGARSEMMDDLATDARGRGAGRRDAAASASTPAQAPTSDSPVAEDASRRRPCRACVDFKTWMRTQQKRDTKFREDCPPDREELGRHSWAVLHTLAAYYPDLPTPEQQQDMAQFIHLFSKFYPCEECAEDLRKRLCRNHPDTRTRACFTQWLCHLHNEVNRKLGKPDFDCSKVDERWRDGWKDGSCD

This experiment addresses FAD-linked sulfhydryl oxidase ALR (Homo sapiens) (UniProt P55789). As to the kind of experiment: inhibitors of human ALR sulfhydryl oxidase, primary screen, biochemical, H2O2 detection, HRP-luminol luminescence, single point (AID 485317). Conditions: purified ALR, DTT oxidation, stronger effect = higher value, concentration not given here.
For the compound `CCc1noc(C)c1C(=O)NNC(=O)c1ccc(F)cc1`, the inhibition is 0.314% (inactive). Under `Cc1ccc(C(=O)CNc2ccc(F)cc2)cc1` stands -18.2% (inactive).

On to `O=c1oc2ccc(C#CC3(O)CCCCC3)cc2cc1-n1cc(-c2ccsc2)nn1`, for which the inhibition is -6.77% (inactive). In the case of `NC(=O)c1ccsc1NC(=O)COC(=O)COc1ccc(C=O)cc1`, the inhibition is 0.523% (inactive). Turning to `O=C(/C=C/c1ccc(F)cc1)NCCNC(=O)/C=C/c1ccc(F)cc1`, the inhibition is -1.46% (inactive). As to `COc1ccc(-c2c(C#Cc3ccsc3)c3cc(-c4ccc(CN5CCOCC5)cc4)ccc3n2C)cc1`, the inhibition was -4.78% (inactive).

Turning to `Oc1cc(O)c2c(c1)OC(c1ccc(O)c(O)c1)C(O)C2` (stereo unspecified), the inhibition is 98.2% (active).

As to `COc1ccccc1C(=O)NC(CCSC)C(=O)N1CCN(C/C=C/c2ccccc2)CC1` (stereo unspecified), the inhibition was -15.9% (inactive).

`O=C(NCc1ccccc1)C1=C[C@@H](c2ccccc2)C[C@@H](OCCCCO)O1`: the inhibition was -16.2% (inactive). Consider `Cc1ccn(CCC(=O)N2c3ccccc3CC2C)n1` (stereo unspecified), for which the inhibition was -7.69% (inactive). With `COc1ccc(-c2n[nH]c(C)c2-c2ccc(OC)c(OC)c2)c(O)c1`, the inhibition was 25.6% (inactive). With `COc1ccc(C2CC(c3cccs3)=NN2c2ccccc2)cc1` (stereo unspecified), the inhibition was 97.6% (active). For the compound `Cc1nc(SCc2ccc(F)cc2)c([N+](=O)[O-])[nH]1`, the inhibition was 1.42% (inactive). With `O=C(CCCN=C1NS(=O)(=O)c2ccccc21)OCC(=O)c1ccc(F)c(F)c1`, the inhibition was -7.91% (inactive).

Regarding `CCOC(=O)c1c(-c2ccccc2)oc2cc(Br)c(O)cc12`, the inhibition was 13.2% (inactive).

For `Cc1ccc(NC(=O)N2CCC(c3nc4c(nnn4Cc4c(F)cccc4Cl)c(=O)[nH]3)CC2)cc1`, the inhibition is -5.17% (inactive). As to `Cc1ccc(C(=O)OCC(=O)NCc2cc(C)c(O)c(C)c2)cc1S(=O)(=O)N1CCCCC1`, the inhibition is 14.9% (inactive). Under `CC(C)n1ncc2c(C(=O)Nc3ccc(CC#N)cc3)cc(C3CC3)nc21` stands -14.1% (inactive); under `CCn1c(Cc2ccccc2)nnc1SCC(=O)Nc1ccccc1`, -28.7% (inactive). Under `CCN(C[C@H]1N[C@@](CC)(C(=O)OC)[C@H]2C(=O)N(Cc3ccccc3)C(=O)[C@@H]12)S(=O)(=O)c1ccc(C(F)(F)F)cc1` stands 17.3% (inactive); under `CN(CC(=O)Nc1ccc(Cl)c(C(F)(F)F)c1)C(=O)CCC(=O)c1ccccc1`, -3.88% (inactive); under `CCN(CC(=O)Nc1c(F)cccc1F)C(=O)c1ccc(S(=O)(=O)N2CCCCC2)cc1`, -1.01% (inactive).

Turning to `Cc1ccc(N2NC(=O)/C(=C/C=C/c3ccco3)C2=O)cc1C`, the inhibition was 97.4% (active).

Turning to `CCOC(=O)c1sc(NC(=O)C2CSC3(C)CCC(=O)N23)nc1C` (stereo unspecified), the inhibition is -0.227% (inactive). With `CCCCNC(=O)N(O)C1N(/N=C/c2ccc(N(C)C)cc2)C(=S)SC1(C)C` (stereo unspecified), the inhibition was 98.8% (active). For the compound `CCCc1nnc(NC(=O)CN2C(=O)c3ccccc3S2(=O)=O)s1`, the inhibition was 1.19% (inactive).

Regarding `C=CCn1c(Cn2nnc3ccccc32)nnc1SCC(=O)N/N=C/c1cc(Br)cc(OC)c1O`, the inhibition is 98.4% (active).

For `CSc1ncccc1C(=O)Nc1nc2ccc(F)cc2s1`, the inhibition is -2.85% (inactive). The same measure for `COc1ccc(OCC(=O)N2CCOCC2)cc1`: -7.03% (inactive); for `C=CCOc1ccc(/C=C/C(=O)OCC(=O)NC(C)c2ccc(F)cc2)cc1` (stereo unspecified): -7.12% (inactive); for `COc1ccc(C(=O)C(C)OC(=O)c2cccc(S(=O)(=O)Nc3c(C)n(C)n(-c4ccccc4)c3=O)c2)cc1` (stereo unspecified): -0.831% (inactive). In the case of `COc1ccc(Cl)cc1NC(=O)CN(C)C(=O)c1ccc2n[nH]nc2c1`, the inhibition was 2.11% (inactive). `O=c1[nH]c(/C=C/c2cccc(Br)c2)nc2ccccc12`: the inhibition was -2.23% (inactive). With `O=C(CN1C(=O)CSc2ncccc21)N1CCOCC1`, the inhibition was -36.7% (inactive). For the compound `O=C(Nc1ccn(Cc2ccccc2)n1)c1n[nH]c([N+](=O)[O-])c1Cl`, the inhibition was 93.5% (active). In the case of `Cc1ccc2nc(SCC(=O)NC3CCCC3)[nH]c2c1`, the inhibition was 18.7% (inactive). For `O=C(NNC(=S)Nc1ccc(Br)cc1Cl)c1ccco1`, the inhibition is 82.2% (active). The same measure for `CC(C)n1c(-c2cccs2)nc2ccccc21`: -15.2% (inactive); for `CC(=O)Nc1ccc(NC(=O)C(C)OC(=O)C2CC(=O)N(CCc3ccccc3)C2)cc1` (stereo unspecified): -1.82% (inactive); for `COc1cccc(C(O)Cc2nc3ccccc3n2C)c1OC` (stereo unspecified): 2.27% (inactive). Consider `COc1cccc(NCCC(=O)c2cccc([N+](=O)[O-])c2)c1`, for which the inhibition is 97.4% (active).

Regarding `CCCCn1c(N)c(N(CC(C)C)C(=O)c2cnc(C)cn2)c(=O)[nH]c1=O`, the inhibition was -2.15% (inactive).

`CN(C)c1ccc(-n2cccc2/C=N/n2cnnc2)cc1`: the inhibition was 98.6% (active).

Regarding `CCOC(=O)N1CCN(C(=S)Nc2ccc(C)cc2C)CC1`, the inhibition was -22.4% (inactive). As for `CC(C)(C)Nc1c(-c2cccs2)nc2ccccn12`, the inhibition is 98.7% (active).

As to `CCOC(=O)COc1ccc([N+](=O)[O-])cc1`, the inhibition is 3.19% (inactive). With `CC(OC(=O)CCCOc1ccccc1)C(=O)Nc1ccc(Cl)cn1` (stereo unspecified), the inhibition is -0.655% (inactive). Take `CCc1ccc(NC2Nc3cc(C)nn3S2)cc1` (stereo unspecified): the inhibition is 97.5% (active).

For the compound `CCCc1nnc(SCC(=O)Nc2ccc(C(=O)OCC)cc2)o1`, the inhibition is 99.2% (active).

Turning to `O=S(=O)(NCCS(=O)(=O)N1CCN(c2ccccc2)CC1)c1ccc(F)cc1`, the inhibition is -11.7% (inactive). With `Oc1ccc(N=Cc2c(O)ccc3ccccc23)cc1`, the inhibition is 99.5% (active).

Take `Cc1ccc2nc(-c3ccccc3)cc(C(=O)O)c2c1`: the inhibition is 89.7% (active).

Consider `O=C(Nc1cccc(-c2nc3ccccc3[nH]2)c1)c1ccc(C(=O)Nc2cccc(-c3nc4ccccc4[nH]3)c2)cc1`, for which the inhibition is -5.21% (inactive). Take `O=C(CNC(=O)c1n[nH]c2ccccc12)Nc1cc(Cl)ccc1Cl`: the inhibition was -1.04% (inactive). For `CC(C)NC(=O)Nc1cccc2c1O[C@@H](CN(C)S(=O)(=O)c1ccc(F)cc1)[C@@H](C)CN([C@H](C)CO)C2=O`, the inhibition is -3.22% (inactive). For `O=C(Nc1ccon1)c1nc[nH]c1C(=O)NCc1ccccc1`, the inhibition is -9.59% (inactive). Under `O=C(c1cc(-c2ccc(Cl)s2)nc2ccccc12)N1CCOCC1` stands -1.66% (inactive).

`Cc1ccccc1N1CCN(CCCOc2ccc3c(C)cc(=O)oc3c2)CC1`: the inhibition was -0.584% (inactive). Regarding `CCN(CC(=O)Nc1ccc(OC)cc1)C(=O)c1ccc(Cl)c(S(=O)(=O)N2CCCC2)c1`, the inhibition is -0.437% (inactive). For the compound `CCCCNc1c(-c2ccc(OC)c(Sc3ccc(OC)cc3)c2)nc2ccc(Cl)cn12`, the inhibition was -8.2% (inactive). The same measure for `CCn1nc(C(=O)Nc2ccc(N3CCOCC3)cc2)c2ccccc2c1=O`: -11.2% (inactive); for `COc1cccc2[nH]c(C(=O)NCCc3ccccc3)cc12`: -7.11% (inactive); for `Cc1cc(Nc2ccc(Br)cc2)nc2ccccc12`: -3.49% (inactive). Turning to `NS(=O)(=O)c1cccc(NC(=O)COC(=O)c2cc([N+](=O)[O-])ccc2N2CCCC2)c1`, the inhibition was -0.799% (inactive). For `Cc1ccccc1-n1c(SCC(=O)Nc2cccc3ccccc23)nc(O)cc1=O`, the inhibition is 59.8% (inactive). Under `Cc1nc2ccccc2c(=O)n1NC(=O)c1ccccc1` stands -10.2% (inactive). With `CC(=O)C1=C(O)C(=O)N(c2ccc(S(N)(=O)=O)cc2)C1c1ccccc1F` (stereo unspecified), the inhibition is -0.498% (inactive).

On to `CCn1c(-c2ccncc2)n[nH]c1=S`, for which the inhibition is 65.5% (inactive).

Take `Nc1ccc(-c2sc(N)nc2-c2ccccc2)cc1`: the inhibition is 99% (active).

On to `CC(C)c1c(C(=O)N/N=C/c2ccc(-c3ccccc3)cc2)nnn1-c1nonc1N`, for which the inhibition is -10.7% (inactive). As for `Cc1ccc(Cc2cnc(N)s2)o1`, the inhibition was 99.1% (active). Take `CN(C(=O)c1cccc(NC(=O)C2CCN(C(=O)OC(C)(C)C)CC2)c1)C1CCC1`: the inhibition was 4.19% (inactive). In the case of `CC1CCCCC1NC(=O)CSc1nnc(-c2ccncc2)n1CCCN(C)C` (stereo unspecified), the inhibition was -3.25% (inactive). For the compound `COCCN(CCOC)S(=O)(=O)NC[C@H]1O[C@@H](n2cnc3c(N)ncnc32)[C@H](O)[C@@H]1O`, the inhibition was 2.26% (inactive).

Turning to `COc1ccc(-c2cc(C(=O)Nc3ccccc3O)c3ccccc3n2)cc1`, the inhibition was -22.7% (inactive). For the compound `O=C(CN1CCOCC1)Nc1cc(Cl)ccc1Cl`, the inhibition is -11.6% (inactive). The same measure for `O=C(NCC1(N2CCCCC2)CCCCC1)c1ccc(NS(=O)(=O)c2ccc(F)cc2)cc1`: 7.5% (inactive).

On to `Cc1noc(C)c1S(=O)(=O)N(C)C[C@H]1Oc2ccc(NC(=O)C3CC3)cc2C(=O)N([C@H](C)CO)C[C@@H]1C`, for which the inhibition is 2.82% (inactive).

Regarding `CN(CC(=O)NC1CCCCC1)S(=O)(=O)c1ccc(Br)s1`, the inhibition is -15% (inactive). Consider `O=C(NCCCN1CCCC1=O)c1ccc(S(=O)(=O)Nc2ccccc2)cc1`, for which the inhibition was -9.87% (inactive).

In the case of `C=C1CCC(N(O)c2cc(C)on2)C(=C)CCC2C1CC2(C)C` (stereo unspecified), the inhibition is 4.12% (inactive).

`O=C(COC(=O)c1c2c(nc3ccccc13)/C(=C\c1cccs1)CCC2)Nc1ccccc1Cl`: the inhibition is -2.03% (inactive). The same measure for `CCc1cc(-c2n[nH]c(=S)n2CC(C)C)cs1`: 94.7% (active); for `Cc1ccc2nc(C)cc(N/N=C/c3ccc(F)cc3)c2c1`: 68.2% (inactive). Turning to `CCOC(=O)Cc1csc(NC(=O)CSc2ccc(Br)cc2)n1`, the inhibition is -32.4% (inactive). The same measure for `Cc1ccc(NC(=O)c2ccc(Cl)nc2)cc1S(=O)(=O)N1CCOCC1`: -4.04% (inactive). On to `Cc1[nH]c2ccccc2c1C(=O)CN1CC(C)CC(C)C1` (stereo unspecified), for which the inhibition is -7.59% (inactive). As to `Nc1ccccc1Sc1cc(Cl)nnc1Cl`, the inhibition was 1.19% (inactive). On to `NC1=NC(c2ccc([N+](=O)[O-])cc2)N(c2ccc(F)cc2)C(N)=N1` (stereo unspecified), for which the inhibition was -1.48% (inactive). For the compound `CCCCSc1[nH]c(=O)c(C(=O)OCC)cc1C#N`, the inhibition was 90% (active). The same measure for `COc1ccccc1-n1c(SCC(=O)Nc2cccc(C(=O)O)c2)nnc1-c1ccccc1O`: 3.17% (inactive).

A word on the inhibition: it is the drop in the measured response relative to a control, in per cent.
